# NS1 inh = qHTS Assay for Inhibitors of Influenza NS1 Protein Function; Potency, µM (doses to about 46.1 µM), for the others: at the top dose activity, positive = more growth; hit rate 0.4% among 270,000; AID 2326, 2010; note: potency is the fitted concentration of half-maximal effect; actives are rising curves; nearly all actives have a fitted effect of over 50% in size
#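 A cell-based growth assay was used: compounds that relieve NS1-induced slow growth of budding yeast raise OD600. Assay medium was yeast nitrogen base with ammonium sulphate and -URA supplement, pH 6.0, with 2% galactose.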
# Cycloheximide cs = Cycloheximide Counterscreen for Small Molecule Inhibitors of Shiga Toxin. hit rate 12% among 300,000. AID 2314, 2010. cell reporter, cycloheximide protein synthesis inhibition counterscreen. max response, %; in the data active = max response mostly above about 13%, no sharp cut-off; inactive = mostly below about 14%; note: read at 38.3 µM for the half of the compounds with a filed dose; 0% is about no effect
# SARS PLpro yeast = qHTS of Yeast-based Assay for SARS-CoV PLP; S. cerevisiae expressing SARS-CoV PLpro, growth rescue; Potency, µM (top dose mostly 32.9 µM), without a hit: at the top dose activity, positive = growth rescue, usual class: activators; hit rate 0.19% among 330,000; AID 485353, 2010; note: potency is the fitted concentration of half-maximal effect; 0% is about no effect; nearly all actives have a fitted effect of over 55% in size
# Shiga inhibitor = A qHTS for Small Molecule Inhibitors of Shiga Toxin; hit rate 9.2% among 290,000; Vero cells, Shiga toxin protein synthesis inhibition reporter; inhibition, % at 38.7 µM; AID 2315, 2010; in the data active = inhibition mostly above about 28%, no sharp cut-off; inactive = mostly below about 43%; note: 0% is about no effect
# The depositor's hits bear a star; ? = inconclusive; nt = no result shown; + = active, no number. This is a sample that favours compounds with a hit; in the whole collection about 12% have one here. Unless noted, calls come from the whole dose curve.
SMILES,NS1 inh,Cycloheximide cs,SARS PLpro yeast,Shiga inhibitor
O=CN1CCN(C(=O)c2cc3cc(Cl)ccc3[nH]2)CC1,16%,-1,1%,nt
COc1ccc(/C=C/c2nc3ccccc3c(=O)o2)cc1,16%,-6,2%,-4
Clc1cc(Cl)cc(C2=NCCC(c3ccccc3)O2)c1 (centres undefined),-9%,-1,-8%,-13
Cc1cc2nc(-c3ccc(SCc4ccc(C(=O)O)cc4)nc3)[nH]c2cc1C,-5%,37*,-1%,45*
CC1(C)CN=C(N(Cc2ccccc2)C(=O)Nc2ccccc2)S1,-10%,65*,11%,76*
C=CCn1cccc(C(=O)Nc2ccc(OC)cc2)c1=O,-3%,48*,-8%,62*
COCC(C)n1c(C)cc(C(=O)COC(=O)c2n[nH]c3ccccc23)c1C (centres undefined),2%,56*,0%,129*
CC(=O)/C(=N\Nc1cccc(Cl)c1)Sc1nnc(-c2ccccc2)n1-c1ccccc1,-2%,-6,-1%,-5
COc1cc(OC)c(C(=O)Nc2cccc3ccccc23)cc1OC,7%,21*,-3%,nt
O=C(CCc1c[nH]c2ccccc12)NCC1CCCO1 (centres undefined),5%,-2,8%,27
O=C(Oc1ccc2ccccc2c1Cl)N1CCCCCC1,-17%,66*,-57%,71*
COC(=O)[C@@H](C)NC(=O)c1ccc2oc(CCc3ccccc3)nc2c1,-16%,51*,-1%,31*
CCC(C(=O)NC(C)(C)C)N(Cc1ccc(F)cc1)C(=O)c1snc(C(N)=O)c1N (centres undefined),22%,6,6%,nt
CC(C)(C)OC(=O)N[C@H]1C=C[C@@H](OC(=O)CC(=O)OCC(F)(F)F)C1,nt,nt,-1%,nt
COCCCNC(=O)COc1ccc(Br)cc1Cl,1%,38*,-3%,88*
Cc1cc(C(=O)Nc2nnc(C3CCCCC3)s2)cs1,-40%,38*,-2%,63
CCn1nccc1C(=O)Nc1ccc(Cl)cn1,6%,60*,7%,70*
Cc1ccc(C)c(OCC(O)CNC2CCCC2)c1 (centres undefined),6%,-4,0%,-4
COc1cc(NC(=O)CN2CCC(C)CC2)c(C)cc1[N+](=O)[O-],5%,9,22%,+
COc1ccccc1CC(=O)N1CCN(c2ccccc2)CC1,-4%,-3,3%,-1
Cn1c(N)c(C(=O)COC(=O)COc2ccccc2C#N)c(=O)n(C)c1=O,-1%,-1,0%,-7
Cc1ccc(NC(=O)CNC(C)c2ccccc2)cc1 (centres undefined),-5%,29*,2%,50*
O=C1NC2(CCCCC2)C(=O)N1/N=C/c1ccc(O)cc1O,?,38*,4%,53*
Oc1ccc2ccccc2c1/C=C\c1ccc2c(Br)cc(Br)c(O)c2n1,-43%,nt,nt,nt
COc1cc(CNn2c(C)n[nH]c2=S)cc(Cl)c1OCC(=O)NC(C)(C)C,9%,11*,3%,21
SMILES,NS1 inh,Cycloheximide cs,SARS PLpro yeast,Shiga inhibitor
NNC(=O)c1ccc(COc2cccc3ccccc23)o1,16%,8,1%,22
COc1ccc(C(=O)NNC(=O)C(=O)/C=C(\O)c2ccc(C)cc2)cc1,6%,8,4%,7
Clc1ccc(Br)cc1-c1nc(-c2cccnc2)no1,1%,nt,nt,nt
CN(C(=O)CN1C(=O)C2C3CC(C(Br)C3Br)C2C1=O)C1CCCCC1 (centres undefined),-8%,-4,-3%,-4
CCOC(=O)c1c(C)[nH]c(C(=O)C(C)Sc2ccc(Cl)cc2)c1C (centres undefined),-40%,19*,-29%,107
COCCCN(C(=S)Nc1ccc(C)cc1Cl)C(C)c1ccncc1 (centres undefined),-9%,10,?,9
Cc1cc2nc(C)c3c(n2n1)CCC3,nt,-12,-1%,-4
COC(=O)c1ccc(CSc2nc3ccccc3s2)o1,-46%,56*,-19%,48*
Oc1cccc2ccc(/C=C/c3ccccc3Br)nc12,-65%,62*,-6%,83*
S=C(NCc1ccco1)Nc1ccc(Oc2ccc(Cl)cc2)cc1,-7%,1,-4%,-2
O=C(COC(=O)c1cccc(S(=O)(=O)Nc2ccc(F)cc2)c1)NCCN1C(=O)CSC1=O,nt,nt,-3%,nt
CC12CCC(=O)N1C(C(=O)Nc1nccs1)CS2 (centres undefined),nt,nt,-24%,nt
CC1CCN(C2=NC(=O)/C(=C/c3ccccc3F)S2)CC1,-11%,38*,-1%,68*
COc1ccc(C(=O)N2CCC(CCC(=O)Nc3cccc(C)c3)CC2)cc1,2%,13,-1%,11
OC(CCN1CCCCC1)c1ccc(-c2ccccc2)cc1 (centres undefined),2%,52*,-2%,72*
c1ccc(SCc2cn3cccnc3n2)nc1,-5%,14,4%,13
CC(=O)c1ccc(NC(=O)C2CCCC2)cc1,-7%,9.4*,0%,1
COc1ccc(CN2CCC(N3CC(C)OC(C)C3)CC2)c(OC)c1 (centres undefined),-1%,1,0%,-16
O/N=C/c1ccc2ccccc2c1,-3%,21*,-1%,56
COc1cccc(C(=O)CN2C(=O)C(C)(C)Oc3ccc(C(=O)N4CCCCCC4)cc32)c1,-76%,31*,6%,6
Oc1c(C=Nc2ccccc2)sc(=S)n1Cc1ccccc1,-2%,1,-1%,4
O=C(Nc1ccc(OC(F)(F)F)cc1)c1[nH]ncc1[N+](=O)[O-],nt,43*,-7%,78*
CN(C)CCCN(C(=O)c1ccc(S(=O)(=O)N2CCc3ccccc3C2)cc1)c1nc2c(F)cccc2s1,9%,32*,-3%,-6
COc1cc(/C=C/c2ccc3cccc(OC)c3n2)c(OC(C)=O)c([N+](=O)[O-])c1,-2%,-3,-19%,-2
CN(c1cccc(NC(=O)COc2ccccc2)c1)S(C)(=O)=O,-9%,43*,2%,75*
SMILES,NS1 inh,Cycloheximide cs,SARS PLpro yeast,Shiga inhibitor
CC(NCCN(C)C)C(=O)C12CC3CC(CC(C3)C1)C2 (centres undefined),-3%,1,-1%,22
c1ccc(COc2ccc(OCCCNC3CCCC3)cc2)cc1,-1%,25*,-1%,53
CCCNc1c(NS(=O)(=O)c2ccc(Br)cc2)c(=O)oc2ccccc12,-3%,29,-5%,16
O=C(CSc1cccc[n+]1[O-])c1ccc(Cl)s1,nt,14,-4%,6
Cc1ccc(N/C=C/C(=O)c2ccc(C)cc2)cc1,-11%,65*,10%,124*
O=C(Cc1cccs1)N/N=C\c1ccc(O)cc1,nt,32*,1%,51*
c1ccc2c(NCCc3c[nH]c4ccccc34)c3ccccc3nc2c1,-2%,-11,0%,24
O=C(NCc1nc2ccccc2[nH]1)C1=C[C@@H](C2CCCCC2)C[C@@H](OCc2ccc(CO)cc2)O1,10%,11,1%,46*
O=C(Nc1ccn(Cc2ccccc2F)n1)c1ccc(COc2cccc(Br)c2)cc1,-5%,54*,-6%,71*
Cc1noc(NS(=O)(=O)c2ccc(N/C=C\C(=O)c3ccncc3)cc2)c1C,-9%,-3,0%,-5
CN(C(=O)COC(=O)c1cc(S(=O)(=O)N2CCCCC2)ccc1Cl)c1ccccc1,nt,nt,3%,nt
Cc1ccc2nc(-c3ccc(N4C(=O)CC(N5CCN(CCO)CC5)C4=O)cc3)sc2c1 (centres undefined),17%,37*,-23%,68*
Cc1ccc(-n2c(C(C)C)nc3oc4ccccc4c(=O)c3c2=O)cc1,-60%,29*,3%,63*

# Source: PubChem
